14-3-3g Raf – alters human 14-3-3 gamma binding to Raf peptide; AID 422; FP, 14-3-3gamma / TMR-pS259-Raf peptide binding; P61981; inhibition, % at 40 µM; 160,000 tested, 0.19% active; in the data active means inhibition above about 30%
Each line names hits and unclear results; the compound was inactive in the other large screens. This excerpt belongs to a sample that is enriched for hits.

Nc1c2c3c(c(Cl)ccc3[nH]c1=O)C(=O)c1ccccc1-2	none
CN(c1ccc(C(=O)NCc2ccccc2)cc1)S(=O)(=O)c1ccccc1	none
CCN(CC)c1ccc(CNc2ccc(Br)cn2)cc1	none
COc1ccc(C(C)=O)c2c(O)cccc12	none
CN(C)CCNC(=O)C1CCCN(S(C)(=O)=O)C1 (centres undefined)	none
COc1ccc(N(C)C(=O)CN2C(=O)CCC=C2C)cc1	none
Cc1c(C(=O)NCc2ccccn2)oc2ccc(S(=O)(=O)N3CCC(C)CC3)cc12	14-3-3g Raf 63
CC(CN1CCCC1)OC(=O)c1cccc(Br)c1 (centres undefined)	none
CCOC(=O)c1[nH]c2ccc(OC)cc2c1C(NC(C)C)c1ccc([N+](=O)[O-])cc1 (centres undefined)	none
